High-throughput results: PubChem, National Center for Advancing Translational Sciences (NCATS)
Compounds with a hit are over-represented: about 8.7% of the library has one in this group of screens.
Pf growth 48h = Primary qHTS for delayed death inhibitors of the malarial parasite plastid, 48 hour incubation. P. falciparum luciferase growth in erythrocytes, 48 h. Potency, µM (titrated, usually from 28.7 µM), for the others: top-dose activity change, negative = inhibition, hits mostly inhibitors. actives 5.9% (n = 310,000). AID 504832, 2011
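Luciferase-expressing P. falciparum in infected erythrocytes (2% hematocrit, 0.1% parasitemia final) in RPMI 1640/0.5% Albumax were exposed to compound for 48 hours at 37 C, 5% CO2; growth read as luminescence.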
Pf growth 96h = Primary qHTS for delayed death inhibitors of the malarial parasite plastid, 96 hour incubation; actives 6.9% (n = 320,000); P. falciparum luciferase reporter growth, 96 h; AID 504834, 2011; Potency, µM (titrated, usually from 28.7 µM), for inactives: at the top dose activity change, negative = inhibition, usual class: inhibitors
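Two parasite generations (96 h, 37 C, 5% CO2) of compound exposure in infected erythrocytes (0.05% parasitemia, 2% hematocrit). Luciferase-reporter P. falciparum; decreased luminescence indicates inhibited growth, aimed at apicoplast-acting delayed death.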
AMA1 RON2 block = qHTS for Inhibitors of AMA1-RON; Towards Development of Antimalarial Drug Lead: Primary Screen; AlphaScreen AMA1-biotinylated RON2 peptide binding; Potency, µM (highest dose often 58.2 µM), for the others: at the top dose activity change, negative = inhibition, actives largely listed as inhibitors; actives 0.2% (n = 360,000); AID 720542, 2013;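 also: 0% = vehicle wells and -100% = peptide control; nearly all actives have a fitted effect of over 45% in size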
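AMA1 (3D7) with his tag at 25 nM final met compounds first, then biotinylated RON2 peptide at 25 nM; detection used donor plus acceptor beads, 10 µg/mL apiece, read by AlphaScreen after 30 min at room temperature.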
VACV Venus inh = qHTS for Stage-Specific Inhibitors of Vaccinia Orthopoxvirus: Venus Reporter Primary qHTS. Vaccinia virus Venus reporter expression, fluorescence. Potency, µM (highest dose often 36.5 µM), inactives show top-dose activity change, negative = inhibition, actives largely listed as inhibitors. actives 0.46% (n = 330,000). AID 720580, 2013; calls by dose curve; tested in A549 cells; also: nearly all actives have a fitted effect of over 30% in size
Vaccinia mCherry = qHTS for Stage-Specific Inhibitors of Vaccinia Orthopoxvirus: mCherry Reporter Primary qHTS. Potency, µM (titrated, usually from 36.5 µM), for inactives: at the highest dose activity change, negative = inhibition, hits mostly inhibitors. Vaccinia virus mCherry reporter infection, fluorescence. actives 0.63% (n = 310,000); calls by dose curve; tested in A549 cells; also: nearly all actives have a fitted effect of over 35% in size
An asterisk follows results filed as active; i = inactive; u = inconclusive; x = no result shown; [ ] = another dose, or the depositor's remark. Unless noted, calls follow the shape of the dose curve; as a rule, active = well fitted curve in the direction sought with a large enough effect; inconclusive = small, poorly fitted or top-dose-only effect, or another doubt; inactive = no such curve, though single readings can be large; an effect the other way counts as inactive or inconclusive. Unless noted, % is scaled to controls: 0 for no effect and ±100 for the full control effect; potency is read from the fitted curve at half-maximal effect.

SMILES	Pf growth 48h	Pf growth 96h	AMA1 RON2 block	VACV Venus inh	Vaccinia mCherry
Cc1ccc(OCc2nc3ccccc3n2CC(C)C)cc1	x	x	x	-2%	-17%
N#Cc1ccc(NC(=O)CSc2nc3[nH]c(=O)cc(O)c3s2)cc1	u	1.5µM*	3%	x	x
O=C(CNC(=O)c1cccs1)N/N=C/c1cccc(Cl)c1	31%	u	-6%	x	x
C=CCOC(=O)C1=C(C)NC(SCC(=O)Nc2ccccc2)=C(C#N)C1c1ccco1 (configuration not stated)	9.3µM*	u	-5%	u	-7%
CN(CCNC(=O)c1ccc(N2CCCC2=O)cc1)CCc1ccccc1	u	8.3µM*	0%	-2%	x
CCc1ccccc1NC(=O)c1cnn2c(C(F)(F)F)cc(-c3ccc(OC)c(OC)c3)nc12	x	x	x	-8%	-4%
COc1cc(OC)cc(-c2nnc(SCC(=O)N(C(C)C)C(C)C)o2)c1	7.4µM*	65%	1%	-23%	-12%
COc1ccccc1Cn1c(=S)[nH]c2cc(C(=O)NCc3cccnc3)ccc2c1=O	u	8.3µM*	13%	-23%	-18%
CCOC(=O)CCCCCC(=O)Nc1ccc2c(c1)CC(=O)N([C@H](C)CO)C[C@@H](C)[C@H](CN(C)Cc1ccc3c(c1)OCO3)O2	x	x	-7%	-20%	i
COc1ccccc1N1CCN(C(CNS(=O)(=O)c2cccs2)c2cccnc2)CC1 (configuration not stated)	10µM*	u	-15%	1%	-5%
Cc1ccc(N2CCN(C(=O)c3cc(S(=O)(=O)N4CCCCC4)c[nH]3)CC2)c(C)c1	x	x	x	-19%	-28%
Cc1cc(CSc2ccccc2)ccc1NC(=O)c1ccc(CN2CCOCC2)cc1	-34%	2.9µM*	0%	-28%	-24%
Cc1cccc(CNS(=O)(=O)c2ccc(-c3ccc(=O)[nH]n3)s2)c1	3%	53%	-1%	x	x
C(/C=C/c1ccco1)=N/N1CCN(c2ccccc2)CC1	114%	153%	u	16%	x
CCc1ccc(N(CC(=O)NC(C)(C)C)C(=O)CNC(=O)c2cccs2)cc1	u	19%	-6%	-4%	-8%
CCOC(=O)c1ccc2c(c1)C1C=CCC1C(C(=O)OCC)N2 (configuration not stated)	12µM*	3%	-15%	-2%	i
CC/C(=C\c1ccc(C(=O)OC)cc1)c1cc(OC)cc2oc3ccccc3c12	x	x	x	-3%	-20%
CN(C)CCN1C(=O)c2oc3ccccc3c(=O)c2C1c1ccc(F)cc1 (configuration not stated)	u	u	3%	x	x
CC(c1nnc(SCC(=O)Nc2cc([N+](=O)[O-])ccc2F)n1Cc1ccccc1)N(C)C (configuration not stated)	8.3µM*	5.2µM*	-8%	-5%	0%
COC(=O)c1cc(NC(=O)CN2CCc3cc4c(cc3C2)OCCCO4)cc(C(=O)OC)c1	-6%	9.3µM*	-6%	u	u
Cc1cc(C)cc(C(=O)Nc2c(C(=O)Nc3ccccc3F)oc3ccccc23)c1	x	x	x	0%	-11%
Cc1cc(C)c(NC(=O)CSc2nc3ccccc3c3nc(-c4ccccc4)nn23)c(C)c1	x	x	x	-7%	-4%
CCOC(=O)c1c(NC(=O)CN2CCN(C(=O)C3CCCO3)CC2)sc(C)c1C (configuration not stated)	u	-6%	-13%	-25%	-4%
COCCn1c(C)cc(C(=O)CN2C(=O)NC3(CCCCCCC3)C2=O)c1C	21%	x	-7%	-20%	-4%
O=C(CSc1nccn1Cc1ccco1)Nc1cc(C(F)(F)F)ccc1Cl	x	x	x	-16%	-9%
Cc1ccccc1CC1(CO)CCCN(Cc2cn[nH]c2-c2ccccc2)C1 (configuration not stated)	u	-9%	5%	-5%	i
FC(F)(F)c1cccc(NC(=S)Nc2cccc(NC(=S)Nc3cccc(C(F)(F)F)c3)n2)c1	12µM*	u	77%	10%	u
C=CC[n+]1c(-c2ccc(OC)c(OC)c2)csc1NNC(=O)Nc1ccccc1	7.4µM*	9.3µM*	-5%	u	u
